DT40 TDP1 no CPT: qHTS for Inhibitors of human tyrosyl-DNA phosphodiesterase 1 (TDP1): qHTS in cells in absence of CPT; DT40 Tdp1-/- hTDP1 cells, no CPT, ATP luminescence, 48 h; Potency, µM (series often up to 46.2 µM), inactives show at the highest dose activity change, negative = growth inhibition, usual class: inhibitors; 420,000 tested, 15% active; also: potency is read from the fitted curve at half-maximal effect; nearly all actives have a fitted effect of over 55% in size
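Chicken DT40 Tdp1-/- cells complemented with human TDP1, screened without camptothecin (DMSO vehicle only), 400 cells/well. Compounds pin-transferred, cells incubated at 37 °C for at least 48 hr. Growth read as ATP-dependent luminescence (CellTiter-Glo, 30 min at RT).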
DT40 TDP1 CPT: growth inhibition of DT40 Tdp1-/-;hTDP1 cells with camptothecin (screen for TDP1 inhibitors); chicken DT40 Tdp1-/-;hTDP1 cells + 20 nM CPT, ATP luminescence, 48 h; Potency, µM (doses to about 46.2 µM), for inactives: top-dose activity change, negative = growth inhibition, most hits filed as inhibitors; 420,000 tested, 12% active; also: potency is read from the fitted curve at half-maximal effect; nearly all actives have a fitted effect of over 55% in size
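Chicken DT40 Tdp1-/- cells stably complemented with human TDP1 were seeded at 400 cells/well in medium containing 20 nM camptothecin, exposed to pin-transferred compounds, and grown at 37 °C for at least 48 hr. Viability was read as ATP luminescence.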
12-LOX inh: ALOX12 (human) lipoxygenase inhibition; P18054; purified 12hLO, xylenol orange hydroperoxide absorbance; Potency, µM (series often up to 108 µM), for inactives: at the top dose activity change, negative = inhibition, most hits filed as inhibitors; 580,000 tested, 1.1% active; also: potency is read from the fitted curve at half-maximal effect
Target sequence (P18054 whole entry, looked up): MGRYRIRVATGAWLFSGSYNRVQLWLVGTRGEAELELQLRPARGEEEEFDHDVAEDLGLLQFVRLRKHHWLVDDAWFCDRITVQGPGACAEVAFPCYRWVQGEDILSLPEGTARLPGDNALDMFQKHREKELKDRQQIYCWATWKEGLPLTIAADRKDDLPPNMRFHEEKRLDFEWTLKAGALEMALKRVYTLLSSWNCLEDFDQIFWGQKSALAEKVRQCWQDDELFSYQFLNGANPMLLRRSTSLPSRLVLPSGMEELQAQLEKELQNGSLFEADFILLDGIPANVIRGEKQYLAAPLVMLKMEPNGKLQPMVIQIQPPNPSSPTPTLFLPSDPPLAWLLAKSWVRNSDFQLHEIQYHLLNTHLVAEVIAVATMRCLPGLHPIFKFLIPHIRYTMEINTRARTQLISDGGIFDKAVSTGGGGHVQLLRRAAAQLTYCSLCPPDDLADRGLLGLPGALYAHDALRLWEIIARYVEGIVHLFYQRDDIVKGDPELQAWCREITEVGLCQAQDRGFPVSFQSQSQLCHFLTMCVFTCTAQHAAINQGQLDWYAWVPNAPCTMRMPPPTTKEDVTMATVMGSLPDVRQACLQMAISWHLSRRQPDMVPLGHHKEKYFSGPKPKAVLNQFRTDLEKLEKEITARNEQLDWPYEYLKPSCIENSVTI
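Purified human 12hLO (150 nM final) in 25 mM Hepes, 0.01% Triton X-100, pH 7.0 was preincubated 15 min at room temperature with compound. Then 40 uM arachidonic acid was added, 30 min. Hydroperoxide was read by Fe-XO absorbance ratio 573/405 nm.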
HT1080NT lethal: kills 2HG-producing HT-1080-NT fibrosarcoma cells | Potency, µM (top dose mostly 46.1 µM), without a hit: top-dose activity, negative = less viability, most hits filed as cytotoxic | HT-1080-NT fibrosarcoma viability, CellTiter-Glo ATP luminescence, 48 h | AID 686970 | 360,000 tested, 1.6% active;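 also: NT is the 2HG producing partner of a matched IDH1 knockdown line; potency is read from the fitted curve at half-maximal effect; 0% = DMSO-treated cells and -100% = media-only wells without cells; nearly all actives have a fitted effect of over 55% in size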
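Luminescent CellTiter-Glo readout after 48 hours of compound exposure at 37 degrees C defined viability of HT-1080-NT cells. Activity was normalized to DMSO wells and cell-free media wells; concentration-response curves were fitted and assigned curve classes.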
IL-1B inflam inh: inflammasome signaling inhibition, IL-1 beta readout; THP-1 LPS/ATP IL-1B secretion, AlphaLISA, 16 h; active compounds read low; 360,000 tested, 4.7% active; activity change, % at 57.5 µM; in the data active = activity change below about -50%; inconclusive = mostly about -30% to -49%
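THP-1 cells pretreated 1 hr with compounds (up to 57.5 uM final), then stimulated with LPS (250 ng/mL final) plus ATP (1.25 mM final); secreted IL-1B measured by AlphaLISA after 16 hr, decreased signal indicating inhibition.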
HT1080 IDH1KD tx: kills HT-1080 cells with IDH1 knockdown; HT-1080 IDH1 knockdown viability, ATP luminescence, 48 h; Potency, µM (highest dose often 46.1 µM), for the others: at the highest dose activity, negative = toxicity, hits mostly cytotoxic; 360,000 tested, 2% active;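 also: potency is read from the fitted curve at half-maximal effect; 0% = DMSO wells and -100% = cell-free medium wells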
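After a 2 h attachment period, IDH1KD HT-1080 cells took pin-transferred compound for 48 h at 37 °C; ATP-based luminescence after 10 min room-temperature reagent incubation reported viability.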
* hit, by the source's call; ? = inconclusive; · = no result given; [ ] = dose if it differs, or a comment. Shown is part of a subset that was picked to be rich in hits. Unless noted, calls follow the shape of the dose curve; as a rule, active = well fitted curve in the direction sought with a large enough effect; inconclusive = small, poorly fitted or top-dose-only effect, or another doubt; inactive = no such curve, though single readings can be large; an effect the other way counts as inactive or inconclusive. Unless noted, % is scaled to controls: 0 for no effect and ±100 for the full control effect.

SMILES	DT40 TDP1 no CPT	DT40 TDP1 CPT	12-LOX inh	HT1080NT lethal	IL-1B inflam inh	HT1080 IDH1KD tx
CCNc1nc2c(s1)C(c1cccnc1)CC(=O)N2 (stereo unspecified)	·	·	-10.5%	·	·	·
CCOc1cc2[nH]c(=O)n(Cc3ccc(C(=O)N4CCN(c5ccccc5)CC4)cc3)c(=O)c2cc1OCC	5.8µM*	11.6µM*	2.1%	·	·	·
COC(=O)c1ccn(Cc2ccccc2Br)n1	·	·	15.0%	·	·	·
CCOc1ccc(Nc2cc(C)nc3ccc(C)cc23)cc1	?	23.1µM*	-8.3%	29.1µM*	-88.3*	?
CN1CCCN(CC(=O)N2C[C@H](NS(C)(=O)=O)[C@@H](C3CC3)C2)CC1	·	·	17.3%	·	·	·
O=C(OCc1cn([C@H]2CN(C(=O)c3cccs3)[C@@H](c3ccccc3)C[C@@H]2O)nn1)c1ccccc1	14.6µM*	?	?	-0.7%	20.7	0.9%
CCCCCCc1cc2cc(-c3nnc(-c4ccccc4OC)o3)c(=O)oc2cc1O	16.4µM*	?	-11.4%	?	1.2	?
O=C(CCN1C(=O)C2C3C=CC(C4CC34)C2C1=O)Oc1cccc2cccnc12 (stereo unspecified)	3.26µM*	5.17µM*	-21.4%	2µM*	31.4	1.26µM*
Cc1cccc(N(C(=O)c2nsc(Cl)c2Cl)C(C(=O)NC2CCCC2)c2ccc(O)cc2)c1C (stereo unspecified)	?	?	-5.5%	-2.1%	-73.4*	-14.3%
Oc1ccc(NCc2cccc(OCc3ccc(F)cc3)c2)cc1	18.4µM*	23.1µM*	182.5%	?	28.9	-19.7%
CCc1cc(=O)oc2cc(C)c(CN3CCCCC3)c(O)c12	-24.4%	-18.0%	?	-5.0%	39.3	-1.4%
COc1cc(C(=O)NC2CCN(Cc3ccccc3)CC2)cc(Cl)c1OC	?	?	-6.6%	-16.3%	-13.6	-12.3%
CCOc1cc(C2NC(=O)NC(C)=C2C(=O)OCC(F)(F)F)ccc1O (stereo unspecified)	·	·	-25.9%	·	·	·
CN(CC(=O)N1CCCC1)C(=O)c1ccc(S(=O)(=O)NCc2ccco2)cc1	·	·	7.1%	·	·	·
CCNC(=O)NC(=O)COC(=O)CCCc1c[nH]c2ccccc12	·	·	-9.1%	·	·	·
COc1ccc(CC(=O)Nc2cccc(S(=O)(=O)N3CCCC3)c2)cc1OC	18.4µM*	14.6µM*	0.0%	-1.4%	-15.4	-12.8%
COc1ccc(-c2nc(N3CCN(C)CC3)sc2-c2ccc(OC)cc2)cc1	29.1µM*	?	?	-17.3%	-20.1	?
C=CCn1c(C)cc(C(=O)CSc2nnc(NCc3ccccc3)s2)c1C	14.6µM*	9.2µM*	0.7%	?	-4.8	?
CC(C)Oc1ccc(F)cc1-c1cc(C(=O)NCc2ccc(C(F)(F)F)cc2)[nH]n1	?	16.4µM*	-1.9%	?	?	?
COc1ccc(CN(C)C(=O)C2CSC3(C)CCC(=O)N23)cc1OC (stereo unspecified)	-9.2%	-4.7%	9.7%	-5.0%	-5.8	16.0%
COc1cc(C(=O)N/N=C/c2ccccn2)cc(OC)c1OC	4.61µM*	3.26µM*	5.6%	?	81.8	?
CCCN=C1N/C(=C\c2ccco2)C(=O)N1c1ccccc1	-15.9%	?	?	1.1%	-16.5	0.1%
COc1cccc(OC)c1C(=O)Nc1cccc(-c2cn3ccsc3n2)c1	?	-67.8%	-10.1%	·	·	·
O=C(O)c1ccc(NC(=O)c2ccc(Br)o2)cc1	·	·	-0.3%	·	·	·
Nc1cnc(Nc2ccc(Br)cc2)nc1N	14.6µM*	?	13.3%	4.8%	-6.7	-0.9%
SMILES	DT40 TDP1 no CPT	DT40 TDP1 CPT	12-LOX inh	HT1080NT lethal	IL-1B inflam inh	HT1080 IDH1KD tx
CCOc1ccccc1N1CSC2=C(C#N)C(c3c(OC)ccc4ccccc34)CC(=O)N2C1 (stereo unspecified)	20.6µM*	?	3.16µM*	4.0%	12.1	-7.3%
CC1CC(C)CN(C(=O)C(C)N(C)CC(=O)Nc2ccc(Cl)cc2)C1 (stereo unspecified)	14.6µM*	16.4µM*	?	-21.8%	0.0	-8.7%
COc1cccc(Cn2c(=O)n(-c3ccc(Br)cc3F)c(=O)c3sc4ccccc4c32)c1	?	9.2µM*	0.0%	·	·	·
Cc1ccc(C(=O)Nc2ccc3oc(-c4ccncc4)nc3c2)cc1	·	·	-25.9%	·	·	·
O=C(Nc1cccc(Cl)c1Cl)c1csc([C@H]2C[C@H](O)[C@@H](CO)O2)n1	?	14.6µM*	-22.2%	1.1%	-22.5	20.5%
C/C=C/c1c(C)nc2sc(C#N)c(N)c2c1C	·	·	-5.2%	·	·	·
CCOc1ccc(/C=C/C(=O)NCCc2ccc(OC)c(OC)c2)cc1	23.1µM*	?	-3.6%	-1.4%	-1.8	3.0%
CN(C(=O)Cc1cccc(Cl)c1)C1CCCc2ccccc21 (stereo unspecified)	·	·	-0.5%[176 µM]	·	·	·
CC(C)c1ccc(NC(=O)CSc2nc(=O)n(CCCN3CCOCC3)c3c2CCC3)cc1	-13.5%	-2.4%	?	-9.9%	-62.6*	-10.9%
CCOC(=O)c1c(C)[n+](-c2ccc(C)cc2)c(CC)c2cc(OC)c(OC)cc12	2.59µM*	2.06µM*	8.8%	?	21.1	?
COc1cccc(-c2nc(NCc3cccnc3)c3ccccc3n2)c1	-20.4%	-5.0%	-23.7%	·	·	·
CN(C)CCCn1cnc2c(c1=N)C(c1ccccc1)c1ccc3ccccc3c1O2 (stereo unspecified)	?	6.51µM*	?	?	-9.7	?
CC(=O)Nc1cccc2ccc(O)cc12	-8.4%	-1.5%	?	4.7%	-9.7	5.9%
Cc1cc([N+](=O)[O-])ccc1NC(=O)Cc1ccc(F)cc1	-3.4%	5.8%	-16.8%	2.7%	-58.9*	2.7%
COc1ccc(-c2ccc(C(=O)NCCN(C)C)c3occc23)c(C)c1	?	?	?	29.1µM*	-8.7	18.4µM*
O=C(NCC12CC3CC(CC(C3)C1)C2)C1CCCCC1	·	·	16.5%	·	·	·
CCOC(=O)C[C@H]1c2cc(F)ccc2S(=O)(=O)N1c1cccc(OC)c1	?	?	?	-1.1%	54.3	-7.4%
CC(=O)N(CCS(=O)(=O)c1ccc(Cl)cc1)Cc1cccs1	-22.2%	-3.6%	30.0%	-12.8%	11.3	-3.7%

High-throughput results as filed in PubChem BioAssay.
